# From the supplement of paper PMC4022240
# ± gives the standard deviation.
# T1: HaloTag-ATRX ADD domain (163-292)
# T1 chain: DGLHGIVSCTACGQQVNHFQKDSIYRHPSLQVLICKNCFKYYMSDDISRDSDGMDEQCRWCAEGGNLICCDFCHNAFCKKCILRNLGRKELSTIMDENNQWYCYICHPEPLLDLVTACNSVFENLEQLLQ
# Tests used:
# Experiment in all cases: peptide microarray binding signal (635 nm), min-max normalized on array (fraction of array maximum); higher = stronger binding
# Settings in all cases: peptide region: H3 112-124
# [1] = target: T1, HaloTag-ATRX ADD domain (163-292)
# Outline: (§1)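 Within each library, mean intensities of triplicate spots were min-max scaled to give the binding signal. The spots were histone 13-mer peptide–cellulose conjugates on nitrocellulose with a Cy3 tracer, blocked overnight at 4°C. They were then probed for 1 h at 4°C using biotin-labelled HaloTag reader fusions (10 nM to 1 μM) with streptavidin-Alexa Fluor 647 or rabbit histone antibodies (1:10,000 to 1:2,000) with anti-rabbit Alexa 647, and scanned at 635 nm for signal and 532 nm for misprints on an Axon GenePix 4000B.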
# [2] = target: HaloTag-ING2 PHD (mouse Ing2 200-280)
# Outline: as §1
# [3] = target: anti-H3K4me3 antibody ab8580
# Outline: as §1
# [4] = target: anti-H3K9me3 antibody ab8898
# Outline: as §1
# [5] = peptide modifications: H3K115me2 H3R116me1, binder concentration: 1:2,000 dilution
# [6] = peptide modifications: H3K115me2 H3R116me1, binder concentration: 1:10,000 dilution
# [7] = peptide modifications: H3K115me1 H3R116me2a, binder concentration: 1:2,000 dilution
# [8] = peptide modifications: H3K115me1 H3R116me2a, binder concentration: 1:10,000 dilution
# [9] = peptide modifications: H3K115me2 H3R116me2s, binder concentration: 1:2,000 dilution
# [10] = peptide modifications: H3K115me2 H3R116me2s, binder concentration: 1:10,000 dilution
# [11] = peptide modifications: H3K115me2 H3K122me2, binder concentration: 1:2,000 dilution
# [12] = peptide modifications: H3K115me2 H3K122me2, binder concentration: 1:10,000 dilution
# [13] = peptide modifications: H3K115me1 H3R116me2s, binder concentration: 1:2,000 dilution
# [14] = peptide modifications: H3K115me1 H3R116me2s, binder concentration: 1:10,000 dilution
# [15] = peptide modifications: H3K115me3 H3R116me1, binder concentration: 1:2,000 dilution
# [16] = peptide modifications: H3K115me3 H3R116me1, binder concentration: 1:10,000 dilution
# [17] = peptide modifications: H3K115me2 H3K122me1, binder concentration: 1:2,000 dilution
# [18] = peptide modifications: H3K115me2 H3K122me1, binder concentration: 1:10,000 dilution
# [19] = peptide modifications: H3K115me2 H3R116cit, binder concentration: 1:2,000 dilution
# [20] = peptide modifications: H3K115me2 H3R116cit, binder concentration: 1:10,000 dilution
# [21] = peptide modifications: H3K115me3 H3R116me2a, binder concentration: 1:2,000 dilution
# [22] = peptide modifications: H3K115me3 H3R116me2a, binder concentration: 1:10,000 dilution
# [23] = peptide modifications: H3K115me3, binder concentration: 1:2,000 dilution
# [24] = peptide modifications: H3K115me3, binder concentration: 1:10,000 dilution
binder,measurement,setting,value
IHAKRVTIMPKDI [H3 112-124 I H A Kme2 Rme V T I M P K D I],peptide microarray binding signal,"[1]; peptide modifications: H3K115me2 H3R116me1, binder concentration: 50 nM",0.00978 ± 0.00067
same,peptide microarray binding signal,"[1]; peptide modifications: H3K115me2 H3R116me1, binder concentration: 500 nM",0.0323 ± 0.001
same,peptide microarray binding signal,"[2]; peptide modifications: H3K115me2 H3R116me1, binder concentration: 10 nM",0.0352 ± 0.017
same,peptide microarray binding signal,"[2]; peptide modifications: H3K115me2 H3R116me1, binder concentration: 100 nM",0.0291 ± 0.0025
same,peptide microarray binding signal,[3]; [5],0.0244 ± 0.00081
same,peptide microarray binding signal,[3]; [6],0.0144 ± 0.0052
same,peptide microarray binding signal,[4]; [5],0.00761 ± 0.0024
same,peptide microarray binding signal,[4]; [6],0.0104 ± 0.00061
IHAKRVTIMPKDI [H3 112-124 I H A Kme Rme2a V T I M P K D I],peptide microarray binding signal,"[1]; peptide modifications: H3K115me1 H3R116me2a, binder concentration: 50 nM",0.005172 ± 3.7e-05
same,peptide microarray binding signal,"[1]; peptide modifications: H3K115me1 H3R116me2a, binder concentration: 500 nM",0.0151 ± 0.00091
same,peptide microarray binding signal,"[2]; peptide modifications: H3K115me1 H3R116me2a, binder concentration: 10 nM",0.0102 ± 0.00057
same,peptide microarray binding signal,"[2]; peptide modifications: H3K115me1 H3R116me2a, binder concentration: 100 nM",0.0244 ± 0.0083
same,peptide microarray binding signal,[3]; [7],0.00434 ± 0.00096
same,peptide microarray binding signal,[3]; [8],0.00297 ± 8.7e-05
same,peptide microarray binding signal,[4]; [7],0.0064 ± 0.00053
same,peptide microarray binding signal,[4]; [8],0.00317 ± 0.00013
IHAKRVTIMPKDI [H3 112-124 I H A Kme2 Rme2s V T I M P K D I],peptide microarray binding signal,"[1]; peptide modifications: H3K115me2 H3R116me2s, binder concentration: 50 nM",0.006426 ± 2.2e-05
same,peptide microarray binding signal,"[1]; peptide modifications: H3K115me2 H3R116me2s, binder concentration: 500 nM",0.00905 ± 0.00055
same,peptide microarray binding signal,"[2]; peptide modifications: H3K115me2 H3R116me2s, binder concentration: 10 nM",0.0113 ± 0.0004
same,peptide microarray binding signal,"[2]; peptide modifications: H3K115me2 H3R116me2s, binder concentration: 100 nM",0.0135 ± 0.00076
same,peptide microarray binding signal,[3]; [9],0.00383 ± 0.0002
same,peptide microarray binding signal,[3]; [10],0.00462 ± 0.00022
same,peptide microarray binding signal,[4]; [9],0.00335 ± 0.00032
same,peptide microarray binding signal,[4]; [10],0.00236 ± 3.7e-05
IHAKRVTIMPKDI [H3 112-124 I H A Kme2 R V T I M P Kme2 D I],peptide microarray binding signal,"[1]; peptide modifications: H3K115me2 H3K122me2, binder concentration: 50 nM",0.003981 ± 1.6e-05
same,peptide microarray binding signal,"[1]; peptide modifications: H3K115me2 H3K122me2, binder concentration: 500 nM",0.00729 ± 0.00043
same,peptide microarray binding signal,"[2]; peptide modifications: H3K115me2 H3K122me2, binder concentration: 10 nM",0.0277 ± 0.0045
same,peptide microarray binding signal,"[2]; peptide modifications: H3K115me2 H3K122me2, binder concentration: 100 nM",0.0324 ± 0.0023
same,peptide microarray binding signal,[3]; [11],0.00387 ± 0.0014
same,peptide microarray binding signal,[3]; [12],0.00382 ± 0.00021
same,peptide microarray binding signal,[4]; [11],0.0021 ± 6.7e-05
same,peptide microarray binding signal,[4]; [12],0.002076 ± 1.9e-05
IHAKRVTIMPKDI [H3 112-124 I H A Kme Rme2s V T I M P K D I],peptide microarray binding signal,"[1]; peptide modifications: H3K115me1 H3R116me2s, binder concentration: 50 nM",0.00257 ± 2.3e-05
same,peptide microarray binding signal,"[1]; peptide modifications: H3K115me1 H3R116me2s, binder concentration: 500 nM",0.00552 ± 0.00018
same,peptide microarray binding signal,"[2]; peptide modifications: H3K115me1 H3R116me2s, binder concentration: 10 nM",0.004 ± 0.00015
same,peptide microarray binding signal,"[2]; peptide modifications: H3K115me1 H3R116me2s, binder concentration: 100 nM",0.00716 ± 0.00083
same,peptide microarray binding signal,[3]; [13],0.000906 ± 2.8e-05
same,peptide microarray binding signal,[3]; [14],0.00137 ± 1.3e-05
same,peptide microarray binding signal,[4]; [13],0.00156 ± 0.00014
same,peptide microarray binding signal,[4]; [14],0.00127 ± 1.3e-05
IHAKRVTIMPKDI [H3 112-124 I H A Kme3 Rme V T I M P K D I],peptide microarray binding signal,"[1]; peptide modifications: H3K115me3 H3R116me1, binder concentration: 50 nM",0.0052 ± 0.00018
same,peptide microarray binding signal,"[1]; peptide modifications: H3K115me3 H3R116me1, binder concentration: 500 nM",0.00929 ± 0.00049
same,peptide microarray binding signal,"[2]; peptide modifications: H3K115me3 H3R116me1, binder concentration: 10 nM",0.0491 ± 0.0085
same,peptide microarray binding signal,"[2]; peptide modifications: H3K115me3 H3R116me1, binder concentration: 100 nM",0.07016 ± 0.00021
same,peptide microarray binding signal,[3]; [15],0.0275 ± 0.0037
same,peptide microarray binding signal,[3]; [16],0.0305 ± 0.0067
same,peptide microarray binding signal,[4]; [15],0.0215 ± 0.0033
same,peptide microarray binding signal,[4]; [16],0.0113 ± 0.0013
IHAKRVTIMPKDI [H3 112-124 I H A Kme2 R V T I M P Kme D I],peptide microarray binding signal,"[1]; peptide modifications: H3K115me2 H3K122me1, binder concentration: 50 nM",0.00398 ± 8.3e-05
same,peptide microarray binding signal,"[1]; peptide modifications: H3K115me2 H3K122me1, binder concentration: 500 nM",0.00852 ± 0.00012
same,peptide microarray binding signal,"[2]; peptide modifications: H3K115me2 H3K122me1, binder concentration: 10 nM",0.0224 ± 0.00092
same,peptide microarray binding signal,"[2]; peptide modifications: H3K115me2 H3K122me1, binder concentration: 100 nM",0.0286 ± 0.0023
same,peptide microarray binding signal,[3]; [17],0.0024 ± 0.00012
same,peptide microarray binding signal,[3]; [18],0.002853 ± 2.4e-05
same,peptide microarray binding signal,[4]; [17],0.0016 ± 2.9e-05
same,peptide microarray binding signal,[4]; [18],0.001441 ± 1.4e-05
IHAKRVTIMPKDI [H3 112-124 I H A Kme2 Rcit V T I M P K D I],peptide microarray binding signal,"[1]; peptide modifications: H3K115me2 H3R116cit, binder concentration: 50 nM",0.00386 ± 8.5e-05
same,peptide microarray binding signal,"[1]; peptide modifications: H3K115me2 H3R116cit, binder concentration: 500 nM",0.008 ± 0.00037
same,peptide microarray binding signal,"[2]; peptide modifications: H3K115me2 H3R116cit, binder concentration: 10 nM",0.0196 ± 0.00092
same,peptide microarray binding signal,"[2]; peptide modifications: H3K115me2 H3R116cit, binder concentration: 100 nM",0.0271 ± 0.0013
same,peptide microarray binding signal,[3]; [19],0.00257 ± 8.7e-05
same,peptide microarray binding signal,[3]; [20],0.00211 ± 6.7e-05
same,peptide microarray binding signal,[4]; [19],0.00118 ± 5.6e-05
same,peptide microarray binding signal,[4]; [20],0.00133 ± 4e-05
IHAKRVTIMPKDI [H3 112-124 I H A Kme3 Rme2a V T I M P K D I],peptide microarray binding signal,"[1]; peptide modifications: H3K115me3 H3R116me2a, binder concentration: 50 nM",0.00345 ± 4.9e-05
same,peptide microarray binding signal,"[1]; peptide modifications: H3K115me3 H3R116me2a, binder concentration: 500 nM",0.00524 ± 0.00015
same,peptide microarray binding signal,"[2]; peptide modifications: H3K115me3 H3R116me2a, binder concentration: 10 nM",0.0172 ± 0.00022
same,peptide microarray binding signal,"[2]; peptide modifications: H3K115me3 H3R116me2a, binder concentration: 100 nM",0.0232 ± 0.0011
same,peptide microarray binding signal,[3]; [21],0.00885 ± 0.0017
same,peptide microarray binding signal,[3]; [22],0.00451 ± 0.00052
same,peptide microarray binding signal,[4]; [21],0.00763 ± 0.0013
same,peptide microarray binding signal,[4]; [22],0.00467 ± 0.00017
IHAKRVTIMPKDI [H3 112-124 I H A Kme3 R V T I M P K D I],peptide microarray binding signal,"[1]; peptide modifications: H3K115me3, binder concentration: 50 nM",0.00549 ± 0.00022
same,peptide microarray binding signal,"[1]; peptide modifications: H3K115me3, binder concentration: 500 nM",0.0171 ± 0.00049
same,peptide microarray binding signal,"[2]; peptide modifications: H3K115me3, binder concentration: 10 nM",0.026 ± 0.0073
same,peptide microarray binding signal,"[2]; peptide modifications: H3K115me3, binder concentration: 100 nM",0.00872 ± 0.00066
same,peptide microarray binding signal,[3]; [23],0.0334 ± 0.0055
same,peptide microarray binding signal,[3]; [24],0.0596 ± 0.027
same,peptide microarray binding signal,[4]; [23],0.0319 ± 0.041
same,peptide microarray binding signal,[4]; [24],0.0536 ± 0.0037
